# In PubChem BioAssay (NCATS):
# Several values for one entry are separate records, joined by “and”; a condition that tells them apart may be missing. Equal entries are not always repeated. Results filed as inconclusive are left out. Unmarked numbers belong to inactive results. Activity calls are given as the source filed them. Calls come from the whole dose curve; as a rule, active = well fitted activation curve with a large enough effect; inconclusive = small, poorly fitted or top-dose-only effect; inactive = no such curve, though single readings can be large or run the other way.
# Biological target: Cellular tumor antigen p53 (Homo sapiens) (UniProt P04637)
# Sequence (P04637 whole entry, looked up): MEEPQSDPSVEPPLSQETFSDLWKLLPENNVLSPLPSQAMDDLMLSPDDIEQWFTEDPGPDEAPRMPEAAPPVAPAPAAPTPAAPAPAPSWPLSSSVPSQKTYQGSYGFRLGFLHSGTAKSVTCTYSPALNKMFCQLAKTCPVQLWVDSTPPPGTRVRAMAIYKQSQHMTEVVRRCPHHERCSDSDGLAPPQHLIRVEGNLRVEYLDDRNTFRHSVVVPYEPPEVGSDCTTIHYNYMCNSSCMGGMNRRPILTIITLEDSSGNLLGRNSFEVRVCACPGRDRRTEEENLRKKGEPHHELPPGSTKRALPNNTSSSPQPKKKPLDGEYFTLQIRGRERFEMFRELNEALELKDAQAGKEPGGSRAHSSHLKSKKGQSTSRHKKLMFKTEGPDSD
# Assay: Primary qHTS for small molecule compounds that upregulate eGFP-tagged delta133p53alpha (in N-terminal) cells. (AID 2060322); note: nearly all actives have a fitted effect of over 75% in size;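 for activation: cells pre-induced with doxycycline then dosed without doxycycline; series mostly up to about 56 µM; 0% = DMSO vehicle and 100% = reference activator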
# Details: NCI-H358 eGFP-delta133p53alpha fluorescence, 24 h; activation: active compounds read high
# Outline: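 NCI-H358 cells pre-induced 24 h with 10 ng/ml doxycycline for eGFP-delta133p53alpha, plated dox-free and exposed 24 h at 37C to titrated compounds. Fixed, Hoechst-stained; gated GFP peak intensity by laser scanning cytometry, normalized to DMSO (0%) and 57.5 uM 5-azacytidine (100%).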
# Potency is the fitted concentration of half-maximal effect.
SMILES,activation,Potency
CC(C)NCCCC1(C(N)=O)c2ccccc2-c2ccccc21,4.18%,
O=C(Nc1ccc(Oc2ccc(Cl)cc2)c(Cl)c1)c1cc(I)cc(I)c1O,-20.9%,
C/C(=N\O)[C@@H](C)NCC(C)(C)CN[C@H](C)/C(C)=N/O,-12.6%,
COCCCCC(=NOCCN)c1ccc(C(F)(F)F)cc1,8.31%,
NC(=O)NC(=O)Cc1ccccc1,-10%,
N=C(N)c1ccc(OCCCOc2ccc(C(=N)N)cc2)cc1,-15.9%,
O=C(O)c1[nH]n(-c2ccc(S(=O)(=O)O)cc2)c(=O)c1N=Nc1ccc(S(=O)(=O)O)cc1,3.95%,
C[C@H]1[C@H](O)O[C@@H]2O[C@@]3(C)CC[C@@H]4[C@H](C)CC[C@@H]1[C@@]24OO3,,21.7 µM (active)
CC1(C)[C@H](O[C@H]2O[C@H](C(=O)O)[C@@H](O)[C@H](O)[C@H]2O[C@@H]2O[C@H](C(=O)O)[C@@H](O)[C@H](O)[C@H]2O)CC[C@@]2(C)[C@H]1CC[C@]1(C)[C@H]2C(=O)C=C2[C@H]3C[C@@](C)(C(=O)O)CC[C@]3(C)CC[C@]21C,-5.71%,
CC(C)(C)NCC(O)COc1ccc(NC(=O)NC2CCCCC2)cc1 (stereo unspecified),5.08%,
CN1C[C@H]2c3ccccc3Oc3ccc(Cl)cc3[C@@H]2C1,-34.8% and -0.565%,
COc1cc(C(=S)N2CCOCC2)cc(OC)c1OC,-16.4%,
CCCCN=C(N)NC(=N)N,9.6%,
CCC(=C(c1ccc(O)cc1)c1ccc(OCCNC)cc1)c1ccccc1,62.8%,
CO[C@H]1C[C@@H]2CC[C@@H](C)[C@@](O)(O2)C(=O)C(=O)N2CCCC[C@@H]2C(=O)O[C@H]([C@H](C)C[C@@H]2CC[C@H](OCCO)[C@H](OC)C2)CC(=O)[C@H](C)C=C(C)[C@@H](O)[C@@H](OC)C(=O)[C@H](C)C[C@H](C)C=CC=CC=C1C,24.4%,
CCCCCCCC/C=C/C(=O)O,-2.82%,
Nc1ccc(C(=O)O)cc1,-29.9%,
CCCOC(=O)c1ccc(N)cc1,0%,

SMILES,activation,Potency
NC(=S)N/N=C/c1cccnc1,0.565%,
CN1CCCC(CC2c3ccccc3Sc3ccccc32)C1 (stereo unspecified),14.2%,
CN1CCCN=C1COC(=O)C(O)(c1ccccc1)C1CCCCC1 (stereo unspecified),2.51%,
O=C1CCc2ccccc2O1,-6.7%,
COc1cc(NC(C)CCCN)c2ncccc2c1 (stereo unspecified),,24.6 µM (active)
CC(C)C[C@@H]1[C@H](c2ccccc2)OC(=O)N1CCCN1CCCCCC1,1.67%,
CC(Cc1cccc(C(F)(F)F)c1)NCCOC(=O)c1ccccc1 (stereo unspecified),17.6%,
CN(C)CCOC1=Cc2ccccc2Sc2ccc(Cl)cc21,2.51%,
CO[C@H]1/C=C\O[C@@]2(C)Oc3c(C)c(O)c4c(O)c(c5c(nc6cc(C)ccn65)c4c3C2=O)NC(=O)/C(C)=C\C=C/[C@H](C)[C@H](O)[C@@H](C)[C@@H](O)[C@@H](C)[C@H](OC(C)=O)[C@@H]1C,-1.91%,
Cc1[nH]cnc1CN1CCc2c(c3ccccc3n2C)C1=O,-13.4%,
O=C(O)[C@@H]1[C@H]2C[C@H]3c4[nH]c5ccccc5c4CCN3C[C@@H]2CC[C@@H]1O,,3.09 µM (active)
CC1(C)O[C@@H]2C[C@H]3[C@@H]4CCC5=CC(=O)C=C[C@]5(C)[C@@H]4[C@@H](O)C[C@]3(C)[C@]2(C(=O)CO)O1,10.4%,
COc1ccc(-c2oc3c(CC=C(C)C)c(OC4O[C@H](CO)[C@@H](O)[C@H](O)[C@@H]4O)cc(O)c3c(=O)c2OC2O[C@@H](C)[C@H](O)[C@@H](O)[C@@H]2O)cc1 (stereo partly specified),-27.6%,
O=C(CCc1ccc(O)cc1)c1c(O)cc(O)cc1O[C@@H]1O[C@H](CO)[C@H](O)[C@H](O)[C@H]1O,1.26%,
C[C@H](NCc1ccc2c(c1)nc(NC(=O)c1ccc(-c3cn[nH]c3)s1)n2CCc1ccccc1)C(C)(C)C,,6.11 µM (active)
CCCCCCCCCCCCCCCCCCO,3.35%,
CSc1ccc(/C=C2/C(C)=C(CC(=O)O)c3cc(F)ccc32)cc1,-8.47%,
O=C(NCCc1c[nH]c2ccccc12)c1cccnc1,10.9%,
